# Data reported in PubChem BioAssay (NCATS).
# Inconclusive results are not listed. A call without a number means that no potency is given here. The source made the active and inactive calls. The call rests on the fitted dose curve; in most records, active means well fitted curve in the direction sought with a large enough effect; inconclusive means small, poorly fitted or top-dose-only effect, or another doubt; inactive means no such curve, though single readings can be large; an effect the other way counts as inactive or inconclusive.
# What was measured:
# [1] = S16 Schwann cell viability assay (CellTiter-Glo assay) (AID 624031);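 further: native untransfected S16 rat Schwann cells; cellular ATP luminescence as a viability measure; nearly all actives have a fitted effect of over 70% in size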
# Outline: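 Parental S16 cells, 24 h compound, 37 °C. ATP-luminescence viability; DMSO = 0% activity, empty wells as reference; curves classified by fit quality and efficacy.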
# [2] = system: 3D7; assay: qHTS profiling for inhibitors of Plasmodium falciparum proliferation (AID 504749); further: nearly all actives have a fitted effect of over 60% in size; further: potency means the concentration at half of the fitted maximal effect; conditions: P. falciparum in erythrocytes, SYBR Green DNA, 72 h; series mostly up to 12.8 µM
# Outline: (§1)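 SYBR Green fluorescence (ex 485 nm, em 535 nm) reports parasite DNA after 72 h compound exposure of infected red cells at 0.3% parasitemia, 2.5% hematocrit; signal normalized to 0.29 uM artemisinin and vehicle wells.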
# [3] = system: AS120; assay: as above; conditions: P. falciparum in erythrocytes, SYBR Green DNA, 72 h; series mostly up to 12.8 µM
# Outline: as §1
# [4] = system: ATS189; assay: as above; conditions: P. falciparum in erythrocytes, SYBR Green DNA, 72 h; series mostly up to 12.8 µM
# Outline: as §1
# [5] = system: ATS95; assay: as above; conditions: P. falciparum in erythrocytes, SYBR Green DNA, 72 h; series mostly up to 12.8 µM
# Outline: as §1
# [6] = system: CP185; assay: as above; conditions: P. falciparum in erythrocytes, SYBR Green DNA, 72 h; series mostly up to 12.8 µM
# Outline: as §1
# [7] = system: CP191; assay: as above; conditions: P. falciparum in erythrocytes, SYBR Green DNA, 72 h; series mostly up to 12.8 µM
# Outline: as §1
# [8] = system: CP192; assay: as above; conditions: P. falciparum in erythrocytes, SYBR Green DNA, 72 h; series mostly up to 12.8 µM
# Outline: as §1
# [9] = system: CP203; assay: as above; conditions: P. falciparum in erythrocytes, SYBR Green DNA, 72 h; series mostly up to 12.8 µM
# Outline: as §1
# [10] = system: CP247; assay: as above; conditions: P. falciparum in erythrocytes, SYBR Green DNA, 72 h; series mostly up to 12.8 µM
# Outline: as §1
# [11] = system: CP256; assay: as above; conditions: P. falciparum in erythrocytes, SYBR Green DNA, 72 h; series mostly up to 12.8 µM
# Outline: as §1
# [12] = system: CP262; assay: as above; conditions: P. falciparum in erythrocytes, SYBR Green DNA, 72 h; series mostly up to 12.8 µM
# Outline: as §1
# [13] = system: DIV14; assay: as above; conditions: P. falciparum in erythrocytes, SYBR Green DNA, 72 h; series mostly up to 12.8 µM
# Outline: as §1
# [14] = system: Dd2; assay: as above; conditions: P. falciparum in erythrocytes, SYBR Green DNA, 72 h; series mostly up to 12.8 µM
# Outline: as §1
# [15] = system: ECU; assay: as above; conditions: P. falciparum in erythrocytes, SYBR Green DNA, 72 h; series mostly up to 12.8 µM
# Outline: as §1
# [16] = system: HB3; assay: as above; conditions: P. falciparum in erythrocytes, SYBR Green DNA, 72 h; series mostly up to 12.8 µM
# Outline: as §1
# [17] = system: N140; assay: as above; conditions: P. falciparum in erythrocytes, SYBR Green DNA, 72 h; series mostly up to 12.8 µM
# Outline: as §1
# [18] = system: PAD; assay: as above; conditions: P. falciparum in erythrocytes, SYBR Green DNA, 72 h; series mostly up to 12.8 µM
# Outline: as §1
# [19] = system: PC15; assay: as above; conditions: P. falciparum in erythrocytes, SYBR Green DNA, 72 h; series mostly up to 12.8 µM
# Outline: as §1
# [20] = system: TAB165; assay: as above; conditions: P. falciparum in erythrocytes, SYBR Green DNA, 72 h; series mostly up to 12.8 µM
# Outline: as §1
Compound,outcome [1],Potency [2],Potency [3],Potency [4],Potency [5],Potency [6],Potency [7],Potency [8],Potency [9],Potency [10],Potency [11],Potency [12],Potency [13],Potency [14],Potency [15],Potency [16],Potency [17],Potency [18],Potency [19],Potency [20]
O=C(Nc1ccccc1)OC[C@H](CN1CCCCC1)OC(=O)Nc1ccccc1,inactive,inactive,inactive,inactive,inactive,inactive,inactive,inactive,inactive,inactive,inactive,inactive,inactive,inactive,inactive,inactive,inactive,inactive,inactive,inactive
CC(=O)O[C@]1(C(C)=O)CC[C@@H]2[C@@H]3C=C(C)C4=CC(=O)CC[C@@]4(C)[C@H]3CC[C@]21C,inactive,inactive,inactive,inactive,inactive,inactive,inactive,inactive,inactive,inactive,inactive,inactive,inactive,inactive,inactive,inactive,inactive,inactive,inactive,inactive
CC(=O)[C@@]1(O)CC[C@H]2[C@H]3C[C@@H](C)C4=CC(=O)C=C[C@]4(C)[C@@]3(F)[C@@H](O)C[C@]21C,inactive,inactive,inactive,inactive,inactive,inactive,inactive,inactive,inactive,–,inactive,inactive,inactive,inactive,inactive,inactive,inactive,inactive,inactive,inactive
CC1(C)O[C@@H]2C[C@H]3[C@H]4C[C@H](F)C5=CC(=O)CC[C@]5(C)[C@@H]4[C@H](O)C[C@]3(C)[C@]2(C(=O)CO)O1,inactive,inactive,inactive,inactive,inactive,inactive,inactive,–,inactive,inactive,inactive,inactive,inactive,inactive,inactive,inactive,inactive,inactive,inactive,inactive
CC[C@@H]1OC(=O)[C@H](C)[C@H](O[C@@H]2C[C@](C)(OC)[C@H](O)[C@H](C)O2)[C@H](C)[C@H](O[C@@H]2O[C@@H](C)C[C@@H](N(C)C)[C@@H]2O)[C@](C)(O)C[C@H](C)C(=NOCOCCOC)[C@H](C)[C@H](O)[C@]1(C)O,inactive,inactive,inactive,inactive,inactive,inactive,–,inactive,inactive,inactive,–,inactive,inactive,–,inactive,inactive,inactive,inactive,inactive,inactive
COc1cc(N)c(Cl)cc1C(=O)N[C@H]1CCN(CCCOc2ccc(F)cc2)C[C@H]1OC,inactive,–,–,–,–,–,2 µM (active),inactive,inactive,–,2.82 µM (active),3.61 µM (active),–,3.55 µM (active),–,–,–,–,inactive,3.55 µM (active)
CC(C)(C)NC[C@H](O)COc1cccc2c1CCC(=O)N2,inactive,inactive,inactive,inactive,inactive,inactive,inactive,inactive,inactive,inactive,inactive,inactive,inactive,inactive,inactive,inactive,inactive,inactive,inactive,inactive
CN1C(=O)C[C@H](c2ccccc2)C1=O,–,inactive,–,inactive,0.0071 µM (active),–,inactive,inactive,inactive,inactive,inactive,inactive,inactive,inactive,inactive,inactive,inactive,inactive,inactive,inactive
CO[C@]1(NC(=O)C2SC(=C(C(N)=O)C(=O)O)S2)C(=O)N2C(C(=O)O)=C(CSc3nnnn3C)CS[C@H]21 (some centres not stated),inactive,inactive,inactive,inactive,inactive,inactive,inactive,inactive,inactive,inactive,inactive,inactive,inactive,inactive,inactive,inactive,inactive,inactive,inactive,inactive
C[N+]12CCC(CC1)[C@@H](OC(=O)C(O)(c1ccccc1)c1ccccc1)C2,inactive,inactive,inactive,inactive,inactive,inactive,inactive,inactive,–,inactive,inactive,inactive,–,inactive,inactive,inactive,inactive,inactive,inactive,inactive
C=CCN1C(=CCO)[C@H]2C[C@H]3[C@@H]1CC[C@@]31c3ccccc3N3C=C4[C@@H]5N(/C=C/2[C@H]31)c1ccccc1[C@]51CC[C@H]2[C@H]1C[C@@H]4/C(=C/CO)N2CC=C,inactive,inactive,inactive,inactive,inactive,inactive,inactive,inactive,inactive,inactive,inactive,inactive,inactive,inactive,inactive,inactive,inactive,inactive,inactive,inactive
COc1ccc([C@@H]2CC(=O)c3c(O)cc(O[C@H]4O[C@@H](CO[C@H]5O[C@@H](C)[C@@H](O)[C@@H](O)[C@@H]5O)[C@@H](O)[C@@H](O)[C@@H]4O)cc3O2)cc1O,inactive,inactive,inactive,inactive,inactive,inactive,inactive,–,inactive,inactive,inactive,inactive,inactive,inactive,inactive,inactive,inactive,inactive,inactive,inactive
CNC[C@H](O)c1ccc(OC(=O)C(C)(C)C)c(OC(=O)C(C)(C)C)c1,inactive,inactive,inactive,inactive,inactive,inactive,inactive,inactive,inactive,inactive,10 µM (active),inactive,inactive,inactive,inactive,inactive,inactive,inactive,–,inactive
CC(=O)N(C[C@@H](C)C(=O)O)c1c(I)cc(I)c(N)c1I,inactive,inactive,inactive,inactive,inactive,inactive,inactive,–,–,inactive,inactive,–,–,inactive,inactive,inactive,inactive,inactive,inactive,inactive
CCOC(=O)[C@H](CCc1ccccc1)N[C@@H](C)C(=O)N1[C@H](C(=O)O)C[C@H]2CCC[C@@H]21,inactive,inactive,inactive,inactive,inactive,inactive,inactive,inactive,inactive,inactive,inactive,inactive,inactive,inactive,inactive,inactive,inactive,inactive,inactive,inactive
CCC(=O)O[C@@H]1[C@H](C)O[C@H](O[C@H]2[C@@H](N(C)C)[C@H](O)[C@@H](O[C@@H]3[C@@H](CC=O)C[C@@H](C)[C@@H](O)/C=C\C=C/C[C@@H](C)OC(=O)C[C@@H](OC(=O)CC)[C@H]3OC)O[C@H]2C)C[C@]1(C)O,inactive,inactive,inactive,inactive,inactive,–,inactive,inactive,–,inactive,–,–,inactive,3.16 µM (active),inactive,inactive,–,inactive,inactive,inactive
NS(=O)(=O)c1cc2c(cc1Cl)N[C@@H](CC1CCCC1)NS2(=O)=O,inactive,inactive,inactive,inactive,inactive,inactive,inactive,inactive,inactive,inactive,inactive,inactive,inactive,inactive,inactive,inactive,inactive,inactive,inactive,inactive
C=CCOc1ccccc1OC[C@H](O)CNC(C)C,inactive,inactive,inactive,inactive,inactive,inactive,inactive,inactive,inactive,inactive,–,inactive,inactive,–,inactive,inactive,inactive,inactive,inactive,–
CN(C)CCn1nnnc1SCC1=C(C(=O)O)N2C(=O)[C@@H](NC(=O)Cc3csc(N)n3)[C@@H]2SC1,inactive,inactive,inactive,–,inactive,inactive,–,inactive,inactive,inactive,inactive,inactive,–,inactive,–,–,–,–,–,–
COC(=O)C1=C(C)NC(C)=C(C(=O)OC(C)C)[C@H]1c1cccc2nonc12,inactive,–,–,–,–,inactive,–,inactive,–,–,inactive,–,–,inactive,–,–,3.16 µM (active),inactive,inactive,–
O=C1O[C@H](CN2CCOCC2)CN1/N=C\c1ccc([N+](=O)[O-])o1,inactive,–,–,inactive,inactive,–,inactive,inactive,inactive,inactive,inactive,inactive,inactive,–,–,–,–,–,inactive,–
C[C@H](Oc1ccccc1)C(=O)N[C@@H]1C(=O)N2[C@@H]1SC(C)(C)[C@@H]2C(=O)O,inactive,inactive,inactive,inactive,inactive,inactive,inactive,inactive,inactive,inactive,inactive,inactive,inactive,inactive,inactive,inactive,inactive,inactive,inactive,inactive
NC(=O)N[C@H]1NC(=O)NC1=O,inactive,–,inactive,inactive,inactive,inactive,inactive,inactive,inactive,inactive,inactive,inactive,inactive,inactive,inactive,inactive,inactive,inactive,inactive,inactive
C[C@@H]1Cc2ccccc2N1NC(=O)c1ccc(Cl)c(S(N)=O)c1 (some centres not stated),–,inactive,inactive,inactive,inactive,inactive,inactive,inactive,inactive,inactive,inactive,inactive,inactive,inactive,inactive,inactive,inactive,inactive,inactive,inactive
CC[C@H](CO)NCCN[C@@H](CC)CO,inactive,inactive,inactive,inactive,inactive,inactive,inactive,inactive,inactive,inactive,inactive,inactive,inactive,inactive,–,inactive,inactive,inactive,inactive,inactive
